Screens from PubChem BioAssay.
A selection: hits, their analogues and other compounds. The true share with any hit is near 8.3%.
RORg inh – blocks mouse ROR gamma transcriptional activity | P51450 | Drosophila S2 Gal4-RORgamma UAS-luciferase reporter, 20 h | Potency, µM (titrated, usually from 53.6 µM), actives largely listed as inhibitors | hit rate 5.4% among 310,000 | AID 2551; further: nearly all actives have a fitted effect of over 60% in size
Target sequence (P51450 whole entry, looked up, the tested form may be a part): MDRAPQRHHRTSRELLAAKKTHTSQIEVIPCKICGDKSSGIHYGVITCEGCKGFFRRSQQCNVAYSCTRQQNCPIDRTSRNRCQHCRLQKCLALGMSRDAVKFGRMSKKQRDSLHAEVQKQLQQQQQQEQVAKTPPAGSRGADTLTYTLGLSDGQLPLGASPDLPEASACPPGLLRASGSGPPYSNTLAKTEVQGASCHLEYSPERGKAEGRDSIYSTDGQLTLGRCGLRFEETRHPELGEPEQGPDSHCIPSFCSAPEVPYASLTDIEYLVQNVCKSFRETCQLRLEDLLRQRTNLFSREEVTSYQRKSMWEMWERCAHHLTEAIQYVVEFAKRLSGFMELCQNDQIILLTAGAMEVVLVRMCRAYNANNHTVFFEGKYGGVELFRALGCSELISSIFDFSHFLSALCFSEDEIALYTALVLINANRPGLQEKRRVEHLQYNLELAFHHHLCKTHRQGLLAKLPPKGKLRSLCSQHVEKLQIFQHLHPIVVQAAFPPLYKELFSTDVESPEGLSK
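Read-out: Photinus luciferase luminescence; inhibitors lower reporter signal. Insect Schneider cells with Gal4-ROR gamma fusion under metallothionein promoter, UAS reporter; 700 uM final copper sulfate induction, 20 hr, ambient temperature.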
Giardia kill – kills Giardia lamblia | activity change, % at 7.66 µM, hits read low | Giardia lamblia trophozoite viability | hit rate 0.15% among 340,000; in the data active means activity change below about -80%; inconclusive means between about -30% and that limit;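 further: parasites exposed to compound for two days anaerobically before the ATP read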
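Giardia lamblia trophozoites (100 cells/well) were incubated with compounds for 48 h at 37 deg C under anaerobic conditions. Viability was read as ATP content by one-step luminescence after 15-30 min at room temperature.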
SW480 rereplic – DNA re-replication induction in SW480 cells | hit rate 1.8% among 340,000 | SW480 DNA re-replication, Hoechst DNA content imaging, 48 h | AID 624297 | Potency, µM (top dose mostly 46.1 µM), hits mostly activators; further: nearly all actives have a fitted effect of over 55% in size
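Cells (250 per well) received 23 nL compound or DMSO by pin tool and were kept 48 hr at 37 C, 5% CO2. Nuclei were then stained with Hoechst for 40 min and scanned for DNA content.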
Chronic BCR inh – chronic active BCR signaling inhibition; ABC-DLBCL IkBa-CBG/CBR reporter, luminescence ratio, 4 h; Potency, µM (series often up to 46.1 µM), usual class: inhibitors; hit rate 0.05% among 340,000; AID 493014; active means well fitted inhibition curve with a large enough effect in the signal ratio, with a control signal flat, not every such curve was filed as active; inconclusive means small, poorly fitted or top-dose-only effect, or effect the other way, or a change in a side signal; the % refers to the signal ratio
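TMD8 ABC-DLBCL cells carrying doxycycline-inducible green luciferase fused to IkappaBalpha plus unfused red luciferase were exposed to compounds (up to 46 uM) for 4 hrs at 37C. Activity came from the overlap-corrected green/red luminescence ratio.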
VP16 counter – counter-screen for ROR gamma inhibitors: Gal4-VP16 reporter | Drosophila S2 Gal4-VP16 UAS-luciferase, luminescence, 20 h | Potency, µM (series often up to 53.6 µM), actives largely listed as inhibitors | hit rate 3.5% among 310,000;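 further: Gal4-VP16 expression switched on by copper sulfate through the metallothionein promoter; nearly all actives have a fitted effect of over 50% in size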
MCF10A rerep – inducers of DNA re-replication in MCF 10A breast cells; AID 624296; Potency, µM (top dose mostly 46.1 µM), hits mostly activators; MCF 10A DNA re-replication, Hoechst nuclear intensity, 48 h; hit rate 2.9% among 350,000; further: nearly all actives have a fitted effect of over 50% in size
A number is an active result; – = inactive; ? = inconclusive; · = not tested or not shown; ! = repeats disagree; [ ] = remark or other dose. Unless noted, the call rests on the fitted dose curve; in most records, active means well fitted curve in the direction sought with a large enough effect; inconclusive means small, poorly fitted or top-dose-only effect, or another doubt; inactive means no such curve, though single readings can be large; an effect the other way counts as inactive or inconclusive.

SMILES | RORg inh | Giardia kill | SW480 rereplic | Chronic BCR inh | VP16 counter | MCF10A rerep
COc1ccc(-n2c(/C=C/c3ccc(O)cc3)nc3ccccc3c2=O)cc1 | – | – | – | ? | – | 0.82µM
Brc1ccc(Oc2ccc(Br)cc2Br)c(Br)c1 | – | – | – | – | – | ?
CCC1(CC)CCNC1=O | – | · | · | · | – | ·
CN1C(=O)C(=Cc2ccccc2OCCOc2ccc([N+](=O)[O-])cc2)C(=O)N(C)C1=O | – | – | ? | – | – | ?
CC(=O)OC1C(O)C(C)OC(OC2C(OC(=O)C3CCC4C(C3)OC3(CC(OC(=O)/C=C/c5ccccc5)C(C)CO3)C43CO3)OC(C)C(O)C2OC(C)=O)C1O (stereo not given) | · | ? | 0.21µM | · | · | ?
CN(C(=O)CSc1nnc(COc2ccccc2F)n1N)C1CCCCC1 | · | – | – | – | · | –
COc1cccc(-n2c(/C=C/c3ccc(O)c(O)c3)nc3ccccc3c2=O)c1 | – | – | 10.3µM | ? | – | 18.4µM
Cc1ccnc(SCc2nc3ccccc3s2)n1 | ? | – | – | ? | – | –
CCOC(=O)C1=C(C)NC(=S)NC1c1ccc(-c2cccc(Cl)c2C)o1 (stereo not given) | 3.98µM | – | ? | ? | 8.91µM | ?
Cc1ccccc1C(=O)NNC(=S)NC(=O)COc1ccccc1 | 13µM | – | – | ? | ? | –
CC(C)C[C@H](NC(=O)[C@H](CC(C)C)NC(=O)[C@H](Cc1ccccc1)NC(=O)[C@@H](N)Cc1ccc(O)cc1)C(=O)N[C@@H](CCCN=C(N)N)C(=O)N[C@@H](CC(N)=O)C(=O)N1CCC[C@H]1C(=O)O | – | · | · | · | – | ·
O=NN(c1ccccc1)c1ccccc1 | – | · | · | · | – | ·
CCCC(Cn1cncn1)c1ccc(Cl)cc1Cl (stereo not given) | – | · | · | · | – | ·
C[C@@H]1C[C@H]2OC(=O)C3(CO3)[C@H]2[C@H](O)[C@]2(C)C(=O)C3OC3[C@@H]12 (stereo not given in full) | 10µM | · | · | ? | ? | ·
COc1ccc(CNC(=O)/C=C\c2ccc3[nH]cc(CCN(C)C)c3c2)cc1 | – | · | · | · | – | ·
O=c1c2ccccc2nc(/C=C/c2ccc(O)cc2)n1-c1cccc(O)c1 | – | ? | ? | ? | – | 23.1µM
CC1CCC(C(C)C)C(OC(=O)c2ccccc2N)C1 (stereo not given) | – | · | – | · | ? | 18.8µM
CN1CCN(c2ccc([N+](=O)[O-])c3cccnc23)CC1 | – | -83.6 | – | – | – | –
CC(=O)CC(c1ccccc1)c1c(O)c2cc(O)ccc2oc1=O (stereo not given) | – | · | · | · | – | ·
C[C@]12O[C@H](C[C@]1(O)CO)n1c3ccccc3c3c4c(c5c6ccccc6n2c5c31)CNC4=O | ? | · | ? | · | 5.6µM | ?
Cc1ccc(/C=C2\C(=O)NC(=S)N(c3ccc(F)cc3)C2=O)s1 | – | – | – | – | – | ?
C=C1C(=O)O[C@@H]2C[C@@H](C)[C@@H]3C=CC(=O)[C@@]3(C)[C@@H](O)[C@H]12 | 3.2µM | – | ? | ? | 3.2µM | 0.92µM
COCCOC(=O)c1c(N)n(Cc2ccccc2)c2nc3ccccc3nc12 | – | – | – | ? | – | –
CCN1CC2(OC(=O)c3ccccc3NC(C)=O)CCC(OC)[C@]34C1[C@H](CC23)[C@@]1(O)C[C@H](OC)[C@H]2CC4C1(O)[C@H]2OC (stereo not given in full) | – | · | · | · | – | ·
CC1Cc2c(cnc3c2CN(C)CC3)CO1 (stereo not given) | –[10 µM] | · | · | · | –[10 µM] | ·
SMILES | RORg inh | Giardia kill | SW480 rereplic | Chronic BCR inh | VP16 counter | MCF10A rerep
CCCCCn1c(N)c(C(=O)NCc2cccs2)c2nc3ccccc3nc21 | – | – | 2.6µM | – | – | 5.2µM
CCOc1cc(/C=N/Nc2nc3ccccc3[nH]2)cc(Br)c1OCC(=O)N(C)C | ? | – | – | ? | – | ?
CC(=O)CC(c1ccccc1)c1c(O)c2ccc(O)cc2oc1=O (stereo not given) | – | · | · | · | – | ·
CC1=CC(C)(C)n2c(O)c(N=N)c3c(C)c(C)cc1c32 | – | – | ? | ? | – | 23.1µM
Clc1ccc(C(Cl)(Cl)Cl)cc1Cl | – | · | · | · | – | ·
CC(Cl)CCl (stereo not given) | – | · | · | · | – | ·
C[C@H](CCC(=O)O)C[C@H](C)C[C@H](C)C(=O)/C=C(\O)[C@H](C)C[C@H](C)C/C=C/[C@@H](C)[C@@H](O)[C@@H](C)[C@@H](O)C[C@@H]1CC[C@@](C)(C2CC[C@@](C)([C@@H](C)O)O2)O1 (stereo not given in full) | ? | · | · | · | 6.3µM | ·
CCCCCc1cc(O)c2c(c1)OC(C)(C)C1CC=C(C)CC21 (stereo not given) | – | · | ? | · | ? | 7.5µM
COc1cccc(C(C)NC(=O)Nc2cccc(C(F)(F)F)c2)c1 (stereo not given) | ? | – | –[9.22 µM] | ? | 35µM | –
Cc1ccccc1CN1Cc2cnnn2-c2ccccc2C1C#N (stereo not given) | · | – | ? | · | · | 6.51µM
Nc1c(C(=O)NCCCc2ccccc2)c2nc3ccccc3nc2n1Cc1cccs1 | ? | – | 2.9µM | – | ? | ?
O=c1ccc2cc(OC3OC(CO)C(O)C(O)C3O)c(O)cc2o1 (stereo not given) | ? | · | · | · | – | ·
Cc1onc(-c2ccccc2)c1C(=O)N[C@@H]1C(=O)N2[C@@H]1SC(C)(C)[C@@H]2C(=O)O | – | · | – | – | – | –
CC(C)OCCCNC(=O)c1c(N)n(CC2CCCO2)c2nc3ccccc3nc12 (stereo not given) | – | – | – | ? | – | –
O=c1c2ccccc2nc(/C=C/c2ccc(O)cc2)n1-c1ccc(O)cc1 | – | – | – | ? | – | 23.1µM
CC(=O)OC[C@]12C[C@H](OC(=O)CC(C)C)C(C)=C[C@H]1O[C@H]1[C@H](O)[C@@H](OC(C)=O)[C@@]2(C)[C@]12CO2 | 0.025µM | · | · | · | – | ·
Nc1ncnc2c1ncn2[C@@H]1O[C@H](COP(=O)(O)OP(=O)(O)OP(=O)(O)O)[C@H]2OC3(O[C@H]21)C([N+](=O)[O-])=CC(=[N+]([O-])[O-])C=C3[N+](=O)[O-] (stereo not given in full) | – | · | · | · | – | ·
CCSc1cc(C2C(C#N)=C(N)Oc3n[nH]c(C)c32)c(C)o1 (stereo not given) | 11.2µM | – | ? | ? | ? | ?
CNc1ccc2oc(C[C@@H]3OC4(CC[C@@H]3C)O[C@H](C(C)C(=O)c3ccc[nH]3)[C@H](C)C[C@H]4C)nc2c1C(=O)O (stereo not given in full) | 1.8µM | · | · | · | · | ·
Oc1cccc(Nc2nc(-c3ccccc3)nc3ccccc23)c1 | – | – | – | ? | – | ?
CC12CC[C@H]3[C@@H](CCC4(O)C[C@H](O)CCC34/C=N/NC(=O)c3ccc(O)cc3)C1(O)CCC2C1=CC(=O)OC1 (stereo not given in full) | 8.9µM | – | – | ? | 10µM | –
O=C(COc1ccccc1)Nc1ccc(Cl)cc1C(=O)c1ccccc1 | – | – | – | – | – | –
Cc1nn(Cc2ccccc2Cl)c(Cl)c1C(=O)O | – | – | – | – | – | –
C=C(C)[C@]12C[C@@H](C)[C@@]34O[C@](Cc5ccccc5)(O[C@@H]1[C@@H]3C=C(COC(=O)Cc1ccc(O)c(OC)c1)C[C@]1(O)C(=O)C(C)=C[C@@H]41)O2 | – | · | · | · | ? | ·
C[C@H]1COC(=O)[C@@H](Cc2ccc(F)cc2)CC/C=C/C[C@H](CC(=O)N(CCO)Cc2ccccc2)C(=O)N1 | · | – | – | – | · | –
COc1ccc(CC(=O)NC(=S)NNC(=O)COc2c(C)cccc2C)cc1 | 13µM | – | – | – | – | ?
Cc1ccc(-n2c(/C=C\c3ccc(F)cc3)nc3ccccc3c2=O)cc1Cl | · | · | · | – | · | ·
C(=N\Nc1nc2ccccc2[nH]1)/c1cccc2nccnc12 | 1µM | – | – | ? | 5.6µM | ?
c1ccc2c(c1)CCCC2 | – | · | · | · | – | ·
